Measured values taken from PubChem BioAssay AID504832 (National Center for Advancing Translational Sciences (NCATS), 2011).
The campaign covered roughly 310,000 compounds. About 18,000 (5.8%) were called active. Inconclusive results (about 22%) are left out. The call rests on the fitted dose curve; in most records, active means well fitted inhibition curve with a large enough effect; inconclusive means small, poorly fitted or top-dose-only effect, or another doubt; inactive means no such curve, though single readings can be large or run the other way. Many of the other results were omitted from the sample, so actives are more common in it than they were.

Assay: Primary qHTS for delayed death inhibitors of the malarial parasite plastid, 48 hour incubation
Details: P. falciparum luciferase growth in erythrocytes; series mostly up to 28.7 µM; activity change, negative = inhibition: at the top concentration
Procedure, shortened: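 Luciferase-expressing P. falciparum in infected erythrocytes (2% hematocrit, 0.1% parasitemia final) in RPMI 1640/0.5% Albumax were exposed to compound for 48 hours at 37 C, 5% CO2; growth read as luminescence.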
On the % scale 0 is the no-effect control and ±100 the full control effect; potency means the concentration at half of the fitted maximal effect.

SMILES	activity change, negative = inhibition	Potency
COc1cc(C(=O)NCC(=O)N2CC=C(c3ccccc3)CC2)cc(OC)c1OC	-16.5% (inactive)	–
C=CCC(NCc1ccco1)c1ccc(OC)cc1 (stereo not given)	-2.5% (inactive)	–
COCC(=O)N1CCc2ccc(NC(=O)c3ccccc3Cl)cc2C1	-9.2% (inactive)	–
Cc1ccc2c(c1)N(CC(=O)N1CCCC(C)C1)C(=O)CO2 (stereo not given)	13.8% (inactive)	–
O=C(CCNC(=O)C1CCN(S(=O)(=O)c2ccccc2)CC1)NC1CC1	14.5% (inactive)	–
O=C(Nc1ccccc1F)c1ccccc1-c1ccccc1	-4.48% (inactive)	–
O=C(COc1ccc(Cl)cc1)NC(=S)Nc1ccccc1N1CCOCC1	12.9% (inactive)	–
COC(=O)c1cc(NC(=O)c2ccco2)ccc1N1CCOCC1	37.6% (inactive)	–
CCOC(=O)c1c(NC(=O)Cn2nc(C(F)(F)F)cc2C)sc2c1CCC2	–	14.7 µM (active)
COc1ccc(/C=C2\SC(=O)N(CCC(=O)NCCCn3ccnc3)C2=O)cc1	32.1% (inactive)	–
CCn1c(SCc2ccccc2)nc2cc(OC)c(OC)cc2c1=O	–	10.4 µM (active)
CCCCc1ccc(NC(=O)CN2C(=O)NC(Cc3ccccc3)C2=O)cc1 (stereo not given)	-23.3% (inactive)	–
Cc1ccccc1CCNC(=O)C1CCC(=O)N(Cc2ccc(Cl)cc2)C1 (stereo not given)	3.12% (inactive)	–
COc1ccc(C2=NN(C(C)=O)C(c3ccccc3)C2)cc1 (stereo not given)	23% (inactive)	–
O=C(CCc1c[nH]c2ccccc12)NCCOc1ccccc1	-18.4% (inactive)	–
COc1cccc(-n2cc(C(=O)O)c3ccccc3c2=O)c1	-2.63% (inactive)	–
NS(=O)(=O)c1ccc(CCNC(=O)CCCn2c(SCC(=O)N3CCCC3)nc3ccsc3c2=O)cc1	-56.3% (inactive)	–
O=C(COC(=O)CNS(=O)(=O)c1ccc(F)c(F)c1F)NC1CCCC1	28.8% (inactive)	–
O=C(CSc1nnnn1C1CCCC1)N1CCCCC1	98.1% (inactive)	–
Cn1c(SCC(=O)Nc2cccc(O)c2)nnc1-c1ccc(S(=O)(=O)N2CCOCC2)cc1	7.1% (inactive)	–
COc1ccc2ccn(C)c2c1	3.12% (inactive)	–
O=c1[nH]c(CSc2ccccc2)nc2c1oc1ccccc12	–	10.4 µM (active)
O=C(CCCCCn1c(=O)[nH]c2ccccc2c1=O)NCCc1c[nH]c2ccccc12	–	8.28 µM (active)
COc1ccc(-n2c(C)cc(C(=O)COC(=O)c3cc(OC)c(OC)cc3NC(=O)c3cccs3)c2C)cc1	–	4.15 µM (active)
COc1ccc(NC(=O)CN2CCN(S(=O)(=O)c3ccc(F)cc3)CC2)cc1Cl	-13.7% (inactive)	–
COc1ccc(N2CCN(C(=O)c3cccs3)CC2)cc1	-15.9% (inactive)	–
Cc1ccc(S(=O)(=O)NCc2ccc(C(=O)NC3CCC(C)CC3)cc2)cc1 (stereo not given)	-18.1% (inactive)	–

SMILES	activity change, negative = inhibition	Potency
O=C(Cc1ccc(-c2ccccc2)cc1)NC(c1ccccc1)c1ccccc1	–	13.1 µM (active)
NC(=O)C1CCN(C(=O)COc2cccc3cccnc23)CC1	7.18% (inactive)	–
Cc1cnc(C(=O)Oc2cccc(Cl)c2Cl)cn1	59.4% (inactive)	–
Cc1cc(C)n(-c2cc(Oc3ccccc3)ncn2)n1	10.9% (inactive)	–
COc1cc(SC#N)ccc1N=Cc1c(C)[nH]n(-c2ccc(C)cc2)c1=O	–	13.1 µM (active)
COc1ccc(CS(=O)/C(Cl)=C(/Cl)C(=O)Nc2ccc(OC)nc2)cc1 (stereo not given)	–	9.28 µM (active)
Cc1cc(C)n2nc(C(=O)Nc3cccc(S(=O)(=O)N4CCOCC4)c3)nc2n1	11.9% (inactive)	–
O=C(NC1CCCC1)C(c1ccc(N2CCOCC2)cc1)N(C(=O)c1ccco1)c1ccccc1F (stereo not given)	–	10.4 µM (active)
CN1C2C=C(N(C(=O)c3ccc(Cl)cc3)c3ccccc3)CC1CC2 (stereo not given)	-24.9% (inactive)	–
O=C(CN1C(=O)NC2(CCCCC2)C1=O)N1CCN(C(=O)c2cccs2)CC1	3.33% (inactive)	–
COc1ccc2c(c1)C(SCC(=O)NCc1ccccc1)CC(C)(C)O2 (stereo not given)	-9.16% (inactive)	–
O=C1c2ccccc2NC(c2ccc(-c3cccc(Cl)c3)o2)N1O (stereo not given)	89.3% (inactive)	–
CN1CCN(/N=C/c2c[nH]c3ccccc23)CC1	60.3% (inactive)	–
O=C(Nc1ccc(Cl)c(Cl)c1)c1ccccc1NC(=O)C1CC=CCC1C(=O)O (stereo not given)	5.71% (inactive)	–
COc1ccccc1NC(=O)c1cc(Cl)nnc1Cl	-20.4% (inactive)	–
Cc1onc(-c2ccc(Cl)cc2)c1-c1ccnn1S(=O)(=O)c1ccc(Cl)cc1	–	1.04 µM (active)
CCn1cc(C(=O)NCCO)c(=O)c2cc(F)c(N3CCN(C)CC3)cc21	2.44% (inactive)	–
COc1ccccc1CNC(=O)Cn1cc2c(n1)CCCC2	5.3% (inactive)	–
COC(=O)c1[nH]c2ccccc2c1NC(=O)CN1CCCc2ccccc21	–	2.08 µM (active)
O=C(O)Cc1sc(-c2ccccc2)nc1-c1cccs1	5.8% (inactive)	–
CCCCN1C(=O)C(C)=C(C)C1OCCc1ccc(OC)c(OC)c1 (stereo not given)	12.2% (inactive)	–
C=CCC(NC(=O)Cc1ccccc1)C(=O)NCCC (stereo not given)	20.5% (inactive)	–
Cc1ccc(-c2csc(NC(=O)c3cccs3)n2)cc1	-29.7% (inactive)	–
COc1ccccc1C(=O)NC(=O)COC(=O)c1ccco1	0.409% (inactive)	–
O=C(Nc1nnc(S(=O)(=O)N2CCOCC2)s1)c1cccc(Br)c1	-13.8% (inactive)	–
COc1cc(C(=O)NCC2(c3ccccc3)CCCC2)ccc1OC(C)C	–	14.7 µM (active)
NNC(=O)c1ccc(Cl)cc1Cl	10.5% (inactive)	–

SMILES	activity change, negative = inhibition	Potency
COCCNC(=O)COc1ccc(C)c(C)c1	39.1% (inactive)	–
COc1ccc(C(=O)OCC(=O)N2CC(=O)Nc3ccccc32)cc1Br	1.75% (inactive)	–
Cc1c(C)n2c(SCC(=O)NC3CCCC3)nnc2[nH]c1=O	-5.51% (inactive)	–
COc1ccc(C(CNC(=O)c2ccc(NS(=O)(=O)c3ccc(F)c(C)c3)cc2)N(C)C)cc1 (stereo not given)	–	14.7 µM (active)
COc1ccccc1-c1cnn2c(N3CCOCC3)cc(C)nc12	95.7% (inactive)	–
CCCc1cc(C(=O)Nc2ccc(Cl)cn2)cs1	274% (inactive)	–
Clc1ccc(C[n+]2cc(-c3ccc(Cl)cc3)n3c2CCC3)cc1	–	0.828 µM (active)
COc1cc(OC)c(S(=O)(=O)Nc2ccccc2C(=O)O)cc1S(=O)(=O)Nc1ccccc1C(=O)O	-2.89% (inactive)	–
NC(=O)c1cc(S(=O)(=O)N2CCCC2)ccc1OCc1ccc(F)cc1	-18.6% (inactive)	–
COc1cc(OC)cc(-c2c(-c3ccc(F)cc3)c3cc(-c4ccc5cc[nH]c5c4)ccc3n2C)c1	–	5.22 µM (active)
Nc1nc(NCC(=O)O)nc(N2CCCCCC2)c1[N+](=O)[O-]	41.1% (inactive)	–
CCN(CC)C(=O)CC(c1ccc2c(c1)OCO2)c1c(OC)cc(OC)c2c(-c3ccccc3)cc(=O)oc12 (stereo not given)	–	11.7 µM (active)
O=C(NC1C2CC3CC(C2)CC1C3)c1ccc(N2CCNCC2)c([N+](=O)[O-])c1 (stereo not given)	-9.91% (inactive)	–
COc1ccc2nc(N3CCN(C(=O)c4ccc([N+](=O)[O-])o4)CC3)sc2c1	–	1.31 µM (active)
COC(=O)c1cc(C(=O)CSc2nc(C)cc(C)n2)ccc1O	54.2% (inactive)	–
COc1ccc(NC(=O)c2cc(-c3cc(OC)c(OC)c(OC)c3)nc3ccccc23)c(OC)c1	–	5.22 µM (active)
CCCN(CC(=O)Nc1ccccc1C)C(=O)c1ccc2[nH]c3c(c2c1)CC(C)CC3 (stereo not given)	–	10.4 µM (active)
Cc1nnc(SCC(=O)NCc2ccccc2)s1	-5.4% (inactive)	–
O=C(CNC(=O)c1ccccc1)Oc1ccc([N+](=O)[O-])cc1	0.311% (inactive)	–
COc1cc(OC)c(C(=O)NC2CCCCCC2)cc1OC	0.054% (inactive)	–
CCc1ccccc1N(CC(=O)NCC1CCCO1)C(=O)CCC(=O)Nc1nccs1 (stereo not given)	3.46% (inactive)	–
Cc1ccc(C)c(NC(=O)COC(=O)Cn2c(C)csc2=O)c1	1.84% (inactive)	–
Cc1ccc(NC(=S)NC2CCCC2)cc1	43.2% (inactive)	–
O=S(=O)(c1cccs1)N1CCN(CCOc2ccccc2)CC1	-21.8% (inactive)	–
Cc1n[nH]c(=O)n1-c1ccc(Oc2ccccc2)cc1	87.2% (inactive)	–
COC(=O)c1noc(C)c1-c1ccnn1C(=O)c1ccc(Cl)cc1	37.8% (inactive)	–
Oc1c(Cl)cc(Cl)c(Cl)c1Cc1c(O)c(Cl)cc(Cl)c1Cl	–	11.7 µM (active)

SMILES	activity change, negative = inhibition	Potency
COc1ccc(CNC(=O)CN(C(=O)c2csnn2)c2cnc3ccccc3c2)cc1	13.2% (inactive)	–
Cc1ccc2c(c1)N(CC(=O)N1CCOCC1)C(=O)CO2	17.2% (inactive)	–
N#CCSc1nc(-c2ccccc2)nc2ccc(F)cc12	56.7% (inactive)	–
O=C(N/N=C/c1c[nH]c2ccccc12)c1ccccc1O	-19.7% (inactive)	–
COc1ccc(CCNC(=S)N2CCN(S(=O)(=O)c3ccc(Cl)cc3)CC2)cc1	-0.768% (inactive)	–
COc1cc(C(=S)NC2CCCCC2)ccc1O	–	10.4 µM (active)
Cc1ccc(C)c(OCCC(=O)OCC(=O)N2CCN(c3ccccc3)CC2)c1	7.54% (inactive)	–
CC(=O)NCCC(=O)Nc1cc(S(=O)(=O)N2CCOCC2)ccc1N1CCOCC1	-16.3% (inactive)	–
NS(=O)(=O)c1ccc(CCNC(=O)COC(=O)COc2cccc(C(F)(F)F)c2)cc1	-11.2% (inactive)	–
CCN1CCN(C(=O)C2CCN(S(=O)(=O)c3cc(Cl)ccc3Cl)CC2)CC1	10.5% (inactive)	–
CN(C)CCn1c2c(c(SCC(=O)NCc3ccccc3)nc1=O)CCC2	2.52% (inactive)	–
CCCCc1ccc(NC(=S)NCCCN2CCOCC2)cc1	-23.5% (inactive)	–
Cc1ccc(OCC(=O)NC(C)c2ccccc2)cc1C (stereo not given)	-4.35% (inactive)	–
Cc1cccc(-n2nc3c(c2NC(=O)c2cc4ccccc4o2)CS(=O)(=O)C3)c1	-2.93% (inactive)	–
O=c1ccc(-c2ccc(S(=O)(=O)Nc3ccccc3)o2)n[nH]1	18.2% (inactive)	–
COc1cc(NC(=O)c2cc([N+](=O)[O-])ccc2Br)ccc1NC(=O)c1ccco1	12.6% (inactive)	–
Cc1nc(N2CCN(c3ccccn3)CC2)c2c(C)c(C(=O)Nc3ccc(F)cc3)sc2n1	–	13.1 µM (active)
O=C1NC(=O)C(c2ccc(Cl)cc2)N1 (stereo not given)	11.5% (inactive)	–
C/C(=N\NC(=O)Cc1ccc(F)cc1)c1ccc(F)cc1	7.34% (inactive)	–
CCCOc1ccc(N/C=C/C(=O)C(C)(C)C)cc1	-12.8% (inactive)	–
CC(CCc1ccccc1)NCC(O)c1cccc([N+](=O)[O-])c1 (stereo not given)	–	0.233 µM (active)
CCc1nc(NCCO)c(C#N)c2c1CCCC2	1.82% (inactive)	–
CC(C)C(c1nnnn1C(C)(C)C)N1CCN(Cc2cccnc2)CC1 (stereo not given)	-2.9% (inactive)	–
O=C(COc1ccc2ccc(=O)oc2c1)NCC(O)c1ccccc1 (stereo not given)	18.9% (inactive)	–
